# Data reported in the supplement of paper PMC8728848.
# Only a selection was taken, and the strongest signals are over-represented in it overall.
# Tests used:
# Test in all cases: glycan array binding signal (z-score within array); higher = stronger binding
# Conditions in all cases: glycan notation: IUPAC condensed, linker removed
# [1] = target: Fuc(a1-2)Gal(b1-3)GalNAc
# Method in brief: (§1)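 The binding signal is a Z-score computed within each array. Data were drawn from 3228 arrays in the Consortium for Functional Glycomics database, restricted to those with a known protein sequence. Scores were averaged over arrays of the same protein sequence at different concentrations or buffers, and over linkers, and negative values can be taken as non-binding.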
# [2] = target: Fuc(a1-2)Gal(b1-4)GlcNAc(b1-3)Gal(b1-4)GlcNAc
# Method in brief: as §1
# [3] = target: Fuc(a1-2)[GalNAc(a1-3)]Gal
# Method in brief: as §1
# [4] = target: Fuc(a1-2)[GalNAc(b1-3)]Gal
# Method in brief: as §1
# [5] = target: Gal(a1-3)Gal
# Method in brief: as §1
# [6] = target: Gal(a1-6)Glc
# Method in brief: as §1
# [7] = target: Gal(b1-3)GalNAc(b1-4)Gal(b1-4)Glc
# Method in brief: as §1
# [8] = target: Gal(b1-3)[Fuc(a1-4)]GlcNAc(b1-3)Gal(b1-4)GlcNAc
# Method in brief: as §1
# [9] = target: Gal(b1-4)Glc
# Method in brief: as §1
# [10] = target: Gal(b1-4)GlcNAc(b1-6)Gal(b1-4)GlcNAc(b1-6)GalNAc
# Method in brief: as §1
# [11] = target: Gal3S(b1-3)GlcNAc
# Method in brief: as §1
# [12] = target: Gal3S(b1-4)Glc6S
# Method in brief: as §1
# [13] = target: Gal3S6S(b1-4)GlcNAc6S
# Method in brief: as §1
# [14] = target: Man(a1-3)[Man(a1-6)]Man(a1-6)[Man(a1-3)]Man(b1-4)GlcNAc(b1-4)GlcNAc
# Method in brief: as §1
# [15] = target: Neu5Ac(a2-3)Gal(b1-4)GlcNAc(b1-3)Gal(b1-4)GlcNAc(b1-3)Gal(b1-4)GlcNAc
# Method in brief: as §1
# [16] = target: Neu5Gc(a2-3)Gal(b1-3)[Fuc(a1-4)]GlcNAc
# Method in brief: as §1
# [17] = target: Neu5Gc(a2-3)Gal(b1-4)GlcNAc
# Method in brief: as §1
binder,measurement,setting,value
LKITALY (Gibberella zeae) (protein) MGNFHESSNNIWLEDGHILHAECGNGEGDYVESTLDLDYYIGNDDGSFSWGGENFSGSASNITLDIEGDDNIPVLRAELNPMDGDPVEANVNLSERIGNDCGTLIFLA,glycan array binding signal (z-score),[1],-0.361
same,glycan array binding signal (z-score),[2],-0.364
same,glycan array binding signal (z-score),[3],-0.347
same,glycan array binding signal (z-score),[4],-0.36
same,glycan array binding signal (z-score),[5],-0.354
same,glycan array binding signal (z-score),[6],-0.352
same,glycan array binding signal (z-score),[7],-0.358
same,glycan array binding signal (z-score),[8],-0.337
same,glycan array binding signal (z-score),[9],-0.357
same,glycan array binding signal (z-score),[10],-0.342
same,glycan array binding signal (z-score),[11],4.13
same,glycan array binding signal (z-score),[12],2.82
same,glycan array binding signal (z-score),[13],3.55
same,glycan array binding signal (z-score),[14],-0.347
same,glycan array binding signal (z-score),[15],3.85
same,glycan array binding signal (z-score),[16],-0.358
same,glycan array binding signal (z-score),[17],3.69
